In the supplement of paper PMC6555819:

What was measured:
Test in all cases: PBM binding z-score (relative to random genomic background probes); higher = stronger binding; sequences stand for … in GC…GCGATTGACAGCGTAGAATGAAGG
[1] = system: FXR:RXRa (NR concentration 270 nM, RXRa partner concentration 90 nM)
Summary of the method: (§1)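 Each nuclear receptor dimer, without ligand, was incubated for 1 h on custom Agilent 4×180K protein-binding microarrays. Binding was detected with antibodies against each partner (one per run), and scanned fluorescence was regression-normalized. The binding z-scores are referenced to random human genomic background probes.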

[2] = system: LXRa:RXRa (NR concentration 270 nM, RXRa partner concentration 90 nM)
Summary of the method: as §1

[3] = system: LXRa homodimer (NR concentration 270 nM)
Summary of the method: as §1

[4] = system: LXRb:RXRa (NR concentration 270 nM, RXRa partner concentration 90 nM)
Summary of the method: as §1

[5] = system: LXRb homodimer (NR concentration 270 nM)
Summary of the method: as §1

[6] = system: PPARa:RXRa (NR concentration 270 nM, RXRa partner concentration 90 nM)
Summary of the method: as §1

[7] = system: PPARg:RXRa (NR concentration 180 nM, RXRa partner concentration 90 nM)
Summary of the method: as §1

[8] = system: PPARg:RXRa 270nM:90nM, anti-RXR (NR concentration 270 nM, RXRa partner concentration 90 nM)
Summary of the method: as §1

[9] = system: PPARg:RXRa 30nM:10nM, anti-RXR (NR concentration 30 nM, RXRa partner concentration 10 nM)
Summary of the method: as §1

[10] = system: PPARg:RXRa 90nM:30nM, anti-RXR (NR concentration 90 nM, RXRa partner concentration 30 nM)
Summary of the method: as §1

[11] = system: PPARg:RXRa DBDmut IVT, anti-RXR (DBD mutation: RXRa K156A/R161A, NR concentration 270 nM, RXRa partner concentration 90 nM)
Summary of the method: as §1

[12] = system: PPARg:RXRa IVT, anti-PPARg (NR concentration 270 nM, RXRa partner concentration 90 nM)
Summary of the method: as §1

[13] = system: PPARg DBDmut:RXRa IVT, anti-PPARg (DBD mutation: PPARg1 K132A/R137A, NR concentration 270 nM, RXRa partner concentration 90 nM)
Summary of the method: as §1

[14] = system: PPARg DBDmut IVT, anti-PPARg (DBD mutation: PPARg1 K132A/R137A, NR concentration 270 nM)
Summary of the method: as §1

[15] = system: PPARg homodimer (NR concentration 180 nM)
Summary of the method: as §1

[16] = system: PXR:RXRa (NR concentration 270 nM, RXRa partner concentration 90 nM)
Summary of the method: as §1

[17] = system: PXR homodimer (NR concentration 270 nM)
Summary of the method: as §1

[18] = system: RARa homodimer (NR concentration 270 nM)
Summary of the method: as §1

[19] = system: RARb:RXRa (NR concentration 270 nM, RXRa partner concentration 90 nM)
Summary of the method: as §1

| Sequence | PBM binding z-score [1] | PBM binding z-score [2] | PBM binding z-score [3] | PBM binding z-score [4] | PBM binding z-score [5] | PBM binding z-score [6] | PBM binding z-score [7] | PBM binding z-score [8] | PBM binding z-score [9] | PBM binding z-score [10] | PBM binding z-score [11] | PBM binding z-score [12] | PBM binding z-score [13] | PBM binding z-score [14] | PBM binding z-score [15] | PBM binding z-score [16] | PBM binding z-score [17] | PBM binding z-score [18] | PBM binding z-score [19] |
| --- | --- | --- | --- | --- | --- | --- | --- | --- | --- | --- | --- | --- | --- | --- | --- | --- | --- | --- | --- |
| ACTAGTTGTTCAGCTGAGGTCACACACAATTCGG | 3.49 | 3.18 | 2.25 | 3.55 | 0.715 | 3.83 | 1.53 | 1.94 | 0.705 | 1.03 | 0.514 | 2.19 | 0.853 | 0.948 | 2.16 | 4.83 | 1.87 | 1.09 | 3.28 |
| CCGACTGGGGCAAAGGTTACCACACTCAGTACGA | 1.86 | 1.89 | 0.137 | 2.27 | -0.702 | 5.83 | 10.7 | 8.79 | 8.43 | 9.24 | 4.8 | 5.98 | 0.442 | 0.282 | 1.18 | 2.44 | -0.0158 | 0.0195 | 2.54 |
| AGTCAGAGTTCATCTAGGTAACGTAAGATATGCT | 6.74 | 5.36 | 4.78 | 3.63 | 1.48 | 4.64 | 4.23 | 4.21 | 1.67 | 3.42 | 0.73 | 2.55 | 1.05 | 0.893 | 1.46 | 5.25 | 9.2 | 1.13 | 4.3 |
| CCTTACGGGTCACGGGGTTATAGCACGACGAGCG | 7.63 | 5.25 | 0.321 | 4.81 | 0.272 | 6.37 | 8.37 | 7.11 | 3.95 | 6.75 | 3.39 | 5.93 | 4.69 | 3.61 | 8.52 | 5.66 | 0.491 | 2.14 | 4.72 |
| CAAACTAGGTCACCGGAAAGTCAAAGTCCGCATG | 4.54 | 3.74 | 0.834 | 2.79 | 0.685 | 5.64 | 9.52 | 7.27 | 5.72 | 7.23 | 8.88 | 9.33 | 3.21 | 3.47 | 2.67 | 2.14 | 0.0377 | 0.631 | 4.72 |
| CGGCCAAGGTCAAAGGTCAGTGAAGAGATGACGG | 8.62 | 7.07 | 2.81 | 6.59 | 1.33 | 7.11 | 10.8 | 8.98 | 8.13 | 9.65 | 3.94 | 5.66 | 0.246 | -0.114 | 7.63 | 7.3 | 1.98 | 4.91 | 6.06 |
| TTACAAAGGTGAGCTGAGGTCGTTGATCCAACTC | 2.66 | 3.19 | -0.299 | 1.68 | -0.674 | 2.86 | 1.57 | 2.39 | 0.713 | 1.38 | 1.9 | 2.58 | 0.303 | -0.224 | 1.41 | 6.04 | 0.268 | -0.325 | 3.23 |
| TCTCGGAGGACACGAAAGGTCAGAACTCGACATC | 2.77 | 3.63 | 3.3 | 3.19 | 0.189 | 3.29 | 1.1 | 2.1 | 2.51 | 2.07 | 1.63 | 1.22 | -0.541 | -0.269 | 3.91 | 4.08 | 0.978 | 2 | 3.83 |
